The supplement of paper PMC6555819

What was measured:
Assay in all cases: PBM binding z-score (relative to random genomic background probes); higher = stronger binding; sequences stand for … in GC…GCGATTGACAGCGTAGAATGAAGG
[1] = system: PPARg:RXRa DBDmut IVT, anti-RXR (DBD mutation: RXRa K156A/R161A, NR concentration 270 nM, RXRa partner concentration 90 nM)
How it was run: (§1)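 Scanned fluorescence from custom Agilent 4×180K protein-binding microarrays was regression-normalized. Binding z-scores use random background probes as reference. Ligand-free nuclear receptor dimers were incubated on the arrays for 1 h and detected with antibodies against each partner (one per run).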

[2] = system: PPARg:RXRa IVT, anti-PPARg (NR concentration 270 nM, RXRa partner concentration 90 nM)
How it was run: as §1

[3] = system: PPARg DBDmut:RXRa IVT, anti-PPARg (DBD mutation: PPARg1 K132A/R137A, NR concentration 270 nM, RXRa partner concentration 90 nM)
How it was run: as §1

[4] = system: PPARg DBDmut IVT, anti-PPARg (DBD mutation: PPARg1 K132A/R137A, NR concentration 270 nM)
How it was run: as §1

[5] = system: PPARg homodimer (NR concentration 180 nM)
How it was run: as §1

[6] = system: PXR:RXRa (NR concentration 270 nM, RXRa partner concentration 90 nM)
How it was run: as §1

[7] = system: PXR homodimer (NR concentration 270 nM)
How it was run: as §1

[8] = system: RARa:RXR (NR concentration 270 nM, RXRa partner concentration 90 nM)
How it was run: as §1

[9] = system: RARa homodimer (NR concentration 270 nM)
How it was run: as §1

[10] = system: RARb:RXRa (NR concentration 270 nM, RXRa partner concentration 90 nM)
How it was run: as §1

Sequence | PBM binding z-score [1] | PBM binding z-score [2] | PBM binding z-score [3] | PBM binding z-score [4] | PBM binding z-score [5] | PBM binding z-score [6] | PBM binding z-score [7] | PBM binding z-score [8] | PBM binding z-score [9] | PBM binding z-score [10]
CACACTAGGTCACGAAAGGTCAAAGTCGAATGAC | 7.74 | 8.37 | 3.1 | 1.95 | 5.51 | 7.26 | 2.87 | 7.78 | 2.46 | 5.97
CCTAGCAGGCCAGGCTCACTCAAGCATTTCGCTT | 0.917 | -0.38 | -2.2 | -2.12 | -1.28 | -0.919 | -0.688 | -1.09 | -0.856 | -0.239
GGAACGAGGGCAAAGTTGATACCATCTGTCGACG | 3.89 | 3.91 | 0.382 | -0.0769 | 0.593 | 1.61 | 0.644 | 2.09 | 0.0395 | 2.42
AACACAGGGTCACTAGGCCAGAGTAGGTACGAAT | 3.35 | 5.16 | 3.43 | 0.694 | 5.13 | 3.16 | 0.347 | 4.14 | 0.685 | 4.19
AATACAGGGTCACTAGGCCATAGTAGGTACGAAT | 4.35 | 6.47 | 2.07 | 1.76 | 2.21 | 3.31 | 0.565 | 4.46 | 0.595 | 4.11
GCTGCTAGGTCAGGTAGGTCAGCTAACGGGTACG | 3.3 | 3.37 | -0.274 | -0.592 | 1.34 | 1.65 | -0.0271 | 1.95 | -0.315 | 3.87
CAAACTAGGTCACGAAAGGTCCAAGTCGAATGAC | 8.4 | 9.01 | 1.98 | 0.788 | 2.59 | 3.32 | 0.339 | 3.32 | 1 | 4.51
ACTCGGAGGACAAAGGTCAGAGCTACGCCAGTGA | 0.692 | 3.72 | 0.709 | 0.127 | 3.04 | 3.91 | 0.0188 | 5.19 | 2.21 | 4.44
CGAACTAGATCAAGGACAGTGAATCTCCGCACGC | 1.97 | 0.649 | -0.11 | -0.153 | 0.0368 | -0.495 | -0.0304 | -0.24 | 0.262 | 0.0814
CCTATTAGTTGACCATAAGGGCAACGGAAGCTCG | 0.458 | 0.449 | 0.427 | 0.782 | 2.06 | 0.568 | 0.623 | 0.736 | 1.45 | 1.54
GGAACGAGGGCAAGTTGATAGGAGAGTTTGATGG | 3.49 | 2.69 | -0.522 | 0.0128 | 0.664 | 0.817 | 1.15 | 0.165 | -0.204 | 2.63
CCTACTGGGCCAGGGTCATTGATCAGTCAAAGCA | 1.49 | 3.62 | -1.03 | -0.896 | 0.994 | 3.06 | 0.381 | 3.61 | -0.641 | 2.51
TCAGACAGGTGCAGGTAACTCAGGTACGCAGTCG | 1.83 | -0.017 | -0.24 | -0.576 | -0.207 | 0.426 | -0.203 | 0.659 | -0.372 | 0.311
TCTGACAGGTGAAGGTAACTCAGGTACGCAGTCG | 2.21 | 1.39 | 0.246 | -0.0142 | 0.45 | 0.483 | -0.371 | 0.82 | 0.0675 | 1.28
TCATGTAGATCAACAGGAGGTTAAGAAAGATCGA | 1.44 | 0.504 | 0.449 | 0.653 | -0.00792 | 0.814 | -0.17 | 1.3 | 0.399 | 0.499
TAGCCTCGGTCATGGGCCAGTATACCACGCGAAC | -0.58 | 0.53 | -0.301 | -1 | -0.0918 | -0.176 | -0.497 | 0.0375 | -0.653 | 2.42
CAGCCTAGGTCAAGGCCAGTATAGGAGGAACGTT | 2.48 | 2.33 | -0.75 | -0.631 | 0.784 | 1.3 | -0.176 | 1.93 | -0.377 | 4.07
CTCGAAAGATCGTGCTCAGGTGAGTATACCAAAC | -0.285 | -0.0174 | -0.0381 | 0.428 | 0.0271 | -0.467 | -0.289 | -0.00355 | -0.239 | -0.0571
AATACTGGGTCACTAGGCCAGAGTAGGTACGAAT | 6.63 | 7.76 | 5.62 | 2.22 | 1.9 | 0.792 | 0.0229 | 1.53 | 0.983 | 3.19
GATACAGGGTCACCTAGAGGCCAGAGTATGGAAA | 2.73 | 4.97 | 2.46 | 1.14 | 3.21 | 4.54 | 0.0767 | 6.04 | 0.306 | 4.56
CCTACTGGGCCATTCAGAGGTCATGGATCATATG | 4.14 | 4.64 | 0.856 | 0.389 | 2.93 | 4.92 | 0.765 | 5.46 | 0.962 | 3.19
CCTACTGGGACACGAAAGGTCATTGATTCAGTGA | 5.93 | 5.78 | 0.301 | -0.131 | 2.99 | 4.91 | 2.47 | 4.98 | 1.59 | 4.06
TCGAGTAGGTTAGTCGGGGCATTCATCCAACATA | 2.52 | 2.11 | 0.0178 | -0.145 | 0.384 | 0.279 | 0.0478 | 0.5 | -0.336 | 0.665
CCGACTGGGGCAAAGGTTACCAAACTCAGTACGA | 4.42 | 6.14 | -0.923 | -0.533 | 1.38 | 2.51 | -0.494 | 4.11 | 0.0196 | 2.52
CCTATTAGTTGACCATAAGGGCAACAGAAGCTCG | 0.409 | 0.628 | -0.0621 | 0.417 | 1.95 | 0.896 | 0.847 | 1.15 | 1.6 | 1.42
